Bioassay records from PubChem BioAssay.
ClpP mod = qHTS Assay for Activators of ClpP; 340,000 tested, 1.9% active; purified B. subtilis ClpP, FRET peptide cleavage, 20 min; Potency, µM (doses to about 57.5 µM), without a hit: top-dose activity change, negative = active; ATP-dependent Clp protease proteolytic subunit (Bacillus subtilis (strain 168)), P80244; AID 651965, 2013; active means well fitted falling curve with a large enough effect; inconclusive means small, poorly fitted or top-dose-only effect; inactive means no such curve, though single readings can be large or run the other way; further: potency means the concentration at half of the fitted maximal effect; the source files actives as falling curves though it sought activators and does not explain the sign; nearly all actives have a fitted effect of over 65% in size
Target sequence (P80244 whole entry, looked up): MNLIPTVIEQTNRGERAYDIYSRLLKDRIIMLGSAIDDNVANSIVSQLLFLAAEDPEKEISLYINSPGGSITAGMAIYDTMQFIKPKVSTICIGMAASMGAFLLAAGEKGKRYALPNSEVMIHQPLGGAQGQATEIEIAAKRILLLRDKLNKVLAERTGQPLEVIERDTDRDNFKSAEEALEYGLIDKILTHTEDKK
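FRET quenching reversal measured ClpP activation: 10 microg/mL B. subtilis ClpP at pH 8 with the FRET-FV decapeptide, read at 430 nm after 320 nm excitation. The 20-min minus 0-min signal was scaled between DMSO/no-enzyme wells and ADEP (5.8 microM final).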
DRD3 agonist = qHTS of D3 Dopamine Receptor Agonist: qHTS; D3R DiscoveRx beta-arrestin cells, luminescence, 90 min; D(3) dopamine receptor (Homo sapiens), P35462; AID 652048, 2013; max activation, %; 410,000 tested, 0.58% active; in the data active means max activation above about 30%; further: 0% is about no effect
Target sequence (P35462 whole entry, looked up): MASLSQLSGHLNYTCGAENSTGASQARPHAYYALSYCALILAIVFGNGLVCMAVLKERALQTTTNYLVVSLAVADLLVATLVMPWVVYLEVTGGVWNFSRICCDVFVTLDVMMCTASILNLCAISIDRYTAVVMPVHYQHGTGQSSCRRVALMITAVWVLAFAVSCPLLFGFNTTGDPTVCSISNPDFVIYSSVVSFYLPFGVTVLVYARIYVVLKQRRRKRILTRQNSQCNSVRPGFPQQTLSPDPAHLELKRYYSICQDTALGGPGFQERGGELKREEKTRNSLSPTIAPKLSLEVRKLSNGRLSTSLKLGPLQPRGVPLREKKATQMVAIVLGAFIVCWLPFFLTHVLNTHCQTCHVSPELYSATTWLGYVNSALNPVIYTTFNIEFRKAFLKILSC
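Agonist mode: compounds and dopamine controls were applied to plated cells for 90 min at 37 degrees C after an overnight attachment at 1500 cells/well. Luminescent read-out followed 30 - 60 minutes at room temperature with DiscoveRx detection reagent.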
TDP1 cell CPT = qHTS for Inhibitors of human tyrosyl-DNA phosphodiesterase 1 (TDP1): qHTS in cells in presence of CPT | chicken DT40 Tdp1-/-;hTDP1 cells + 20 nM CPT, ATP luminescence, 48 h | Potency, µM (doses to about 46.2 µM), for the others: at the highest dose activity change, negative = growth inhibition, usual class: inhibitors | 420,000 tested, 12% active; further: potency means the concentration at half of the fitted maximal effect; on the % scale 0 is the no-effect control and ±100 the full control effect; nearly all actives have a fitted effect of over 55% in size
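Chicken DT40 Tdp1-/- cells complemented with human TDP1, 400 cells/well, exposed to compounds plus 20 nM camptothecin for at least 48 h at 37 C; viability read as ATP content by CellTiter-Glo luminescence.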
IL1B secr inh = qHTS for Inhibitors of Inflammasome Signaling: IL-1-beta AlphaLISA Primary Screen | activity change, % at 57.5 µM | 360,000 tested, 4.7% active | THP-1 LPS/ATP IL-1B secretion, AlphaLISA, 16 h; stronger effect = lower value; in the data active means activity change below about -50%; inconclusive means mostly about -30% to -49%; further: on the % scale 0 is the no-effect control and ±100 the full control effect
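THP-1 cells pretreated 1 hr with compounds (up to 57.5 uM final), then stimulated with LPS (250 ng/mL final) plus ATP (1.25 mM final); secreted IL-1B measured by AlphaLISA after 16 hr, decreased signal indicating inhibition.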
DRD3 antagonist = qHTS of D3 Dopamine Receptor Antagonist: qHTS; D3R cells, DiscoveRx beta-arrestin luminescence, antagonist mode; stronger effect = lower value; 360,000 tested, 2.5% active; max response, negative = inhibition, %; D(3) dopamine receptor (Homo sapiens), P35462; in the data active means max response below about -50%; inconclusive means no clear call, values can overlap the other calls; further: on the % scale 0 is the no-effect control and ±100 the full control effect
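Cells expressing the human receptor were seeded at 1500 cells/well, incubated overnight at 37 degrees C in 5% CO2, then exposed to library compounds with dopamine controls for 90 minutes at 37 degrees C before luminescent detection.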
DT40 TDP1 no CPT = qHTS for Inhibitors of human tyrosyl-DNA phosphodiesterase 1 (TDP1): qHTS in cells in absence of CPT; AID 686978, 2013; Potency, µM (highest dose often 46.2 µM), without a hit: at the highest dose activity change, negative = growth inhibition, hits mostly inhibitors; DT40 Tdp1-/- hTDP1 cells, no CPT, ATP luminescence, 48 h; 420,000 tested, 15% active; further: potency means the concentration at half of the fitted maximal effect; on the % scale 0 is the no-effect control and ±100 the full control effect; nearly all actives have a fitted effect of over 55% in size
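DT40 Tdp1-/-;hTDP1 cells, no CPT (DMSO vehicle only), 400 cells/well; compounds pin-transferred; ≥48 hr, 37 °C; CellTiter-Glo 30 min RT dark, luminescence read.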
* = called active by the depositor; ? = inconclusive; . = not tested or not shown; [ ] = another dose, or the depositor's remark. Compounds with a hit are over-represented: about 21% of the library has one in this group of screens. Unless noted, the call rests on the fitted dose curve; in most records, active means well fitted inhibition curve with a large enough effect; inconclusive means small, poorly fitted or top-dose-only effect; inactive means flat fitted curve, though single readings scatter.

SMILES | ClpP mod | DRD3 agonist | TDP1 cell CPT | IL1B secr inh | DRD3 antagonist | DT40 TDP1 no CPT
O=C(c1ccccc1)C1CN(Cc2ccccc2)CCC1(O)c1ccccc1 (centres undefined) | . | -24 | 7.3µM* | ? | -29 | 12µM*
CC(=O)OC[C@H]1O[C@@H](Sc2cccc3cccnc23)[C@H](OC(C)=O)[C@@H](OC(C)=O)[C@H]1OC(C)=O | 4µM* | -8 | 18µM* | 0 | -22 | -86%
COc1ccc(C2=NN(C(=O)COC(=O)c3ccc(NC(=O)CC#N)cc3)C(c3ccco3)C2)cc1 (centres undefined) | -15% | 2 | ? | -3 | -2 | ?
Cc1cccc(-c2c3c(=O)n(C)c(=O)n(C)c3cn2CCO)c1 | 28µM* | -2 | -16% | 5 | 6 | -15%
CCN1C(=O)[C@@H]2[C@@H](c3ccc(-c4ccc(F)cc4)c(OC)c3)N3CCCC[C@@]3(C(=O)OC)[C@@H]2C1=O | -7% | 33* | 16µM* | -19 | 38 | 16µM*
COc1ccc(CNC(=O)CN(C(=O)CCC(=O)Nc2nccs2)c2ccccc2C)cc1 | . | 4 | 5% | -21 | -3 | ?
Cc1ccc(NC(=O)CCc2nnc3ccc(NCc4ccco4)nn23)cc1 | -2% | -11 | ? | 21 | -16 | ?
COc1ccc(S(=O)(=O)N(C)C)cc1NC(=O)CSc1nncs1 | 0% | -3 | -16% | 15 | 12 | -25%
COCCn1c(CNC(=O)c2cc([N+](=O)[O-])ccc2Cl)nc2cccnc21 | -2% | 4 | -22% | . | . | -15%
CC/C(=C\c1ccc(C(=O)OC)cc1)c1cc(OC)cc2oc3ccccc3c12 | 4% | . | ? | . | . | ?
COc1ccc(NC(=S)NCc2cccnc2)cc1 | . | 1 | -1% | -18 | -2 | ?
COc1cccc(CNC(=O)CSC2=Nc3ccccc3N=C(c3ccc(F)cc3)C2)c1 | -4% | -9 | 21µM* | . | . | ?
COc1cc(OC)c(OC)cc1CN1CCc2nc(N3CCN(c4ncccn4)CC3)ncc2C1 | -3% | -5 | 16µM* | . | . | 23µM*
FC(F)(F)c1nnc2sc(-c3cccs3)nn12 | 28µM* | -5 | -7% | 38 | 13 | -23%
CCN(CC)c1ccc(/C=C/c2ccnc3ccccc23)cc1 | 4% | . | ? | . | . | 18µM*
COc1ccc(C(CNC(=O)c2cccc(NC(=O)c3cccs3)c2)N2CCCC2)cc1 (centres undefined) | -2% | -18 | ? | -11 | -82* | ?
CCOC(=O)Cn1c(=O)c2c(nc(N3CCOCC3)n2Cc2ccccc2)n(C)c1=O | -1% | 1 | ? | . | . | 16µM*
C=CS(=O)(=O)c1ccc(Oc2ccc(S(=O)(=O)C=C)cc2)cc1 | 0% | -32 | 2.3µM* | -105* | -91* | 2.3µM*
CCc1ccc(CNC(=O)c2c3c(nc4ccccc24)C(=O)N(C2CCCCC2)C3)cc1 | -21% | 1 | ? | . | . | 16µM*
CCC(=O)N1c2ccccc2CC1C(=O)NCCN1CCN(c2cccc(Cl)c2)CC1 (centres undefined) | 1% | -33 | 23µM* | . | . | ?
Cc1ccccc1C(=O)NNC(=O)c1cccn1C | . | 1 | -20% | 2 | 0 | -22%
CC(C)Cc1nc2cc(NS(=O)(=O)N(C)C)cc(C(=O)N3CCOc4ccccc4C3)c2n1C | . | . | -2%[9.04 µM] | . | . | -15%
S=c1[nH]ncn1/N=C/c1ccccc1 | 0% | -5 | ? | 19 | -1 | 23µM*
CN(Cc1ccco1)C(=O)c1cc2c(s1)-c1ccc(Cl)cc1S(=O)(=O)C2 | -10% | -4 | ? | -4 | 6 | ?
COc1ccc(-c2cc(C(=O)O)c3sc(N4CCCCC4)nc3n2)cc1OC | 10µM* | -15 | -11% | 7 | -12 | -9%
SMILES | ClpP mod | DRD3 agonist | TDP1 cell CPT | IL1B secr inh | DRD3 antagonist | DT40 TDP1 no CPT
O=[N+]([O-])c1c(Nc2ccccc2O)cc(Cl)c2nonc12 | . | -33 | 4.6µM* | -102* | -140* | 3.7µM*
CCn1c(=O)cc(SCC(=O)Nc2ccc(Cl)cc2)c2ccccc21 | 3% | -4 | 20% | -4 | -8 | -17%
C[C@@H]1CN([C@H](C)CO)C(=O)CCCn2cc(nn2)CO[C@H]1CN(C)S(=O)(=O)c1ccccc1 | 0% | 2 | 16% | 16 | 18 | 17%
C=CC(C)(C)c1c(O)c(CC=C(C)C)c(O)c2c(=O)c3ccc(O)c(O)c3oc12 | -2% | 89* | 16µM* | 83 | 81 | 18µM*
COc1ccc(C(=O)COC(=O)CCNS(=O)(=O)c2ccccc2)c(OC)c1 | -2% | 3 | 13% | 18 | 7 | -3%
CC1=CC(C)(C)N(C(=O)CN2C(=O)c3ccccc3C2=O)c2ccc(C)cc21 | 0% | 7 | ? | 0 | 5 | -26%
CC(C)C(C)(C#N)NC(=O)COC(=O)C1CCN(S(=O)(=O)c2ccc3c(c2)OCCO3)CC1 (centres undefined) | -1% | 3 | 2% | -3 | -20 | 7%
CC(=O)NCCC(=O)Nc1nc2ccc(Oc3ccccc3)cc2s1 | . | -9 | -15% | -18 | -12 | ?
COc1ccc(CN(Cc2ccccc2)C(=O)c2cccc(C#N)c2)cc1COc1ccc(NC(C)=O)cc1 | 0% | . | 8.9µM* | . | . | 14µM*
OCCNc1ncnc2c1sc1nc(N3CCOCC3)c3c(c12)CCC3 | 2% | 0 | ? | -53* | -7 | 15µM*
CCOC(=O)N1CCN(C(=O)CSCC(=O)Nc2nc(-c3ccc(C)cc3)cs2)CC1 | 0% | -6 | 16µM* | 6 | 16 | 12µM*
COc1ccc2c(CNCC(C)c3ccccc3)c(C(=O)O)n(Cc3ccc(F)cc3Cl)c2c1 (centres undefined) | -1% | 21 | -17% | . | . | -12%
O=C(NCc1ccccc1)Nc1nnc([C@@H]2C[C@H](O)[C@@H](CO)O2)s1 | -2% | -3 | -19% | -4 | 0 | -11%
Cc1ccc(N2C(=O)N3[C@H](c4ccc(Br)cc4)[C@@H]4C(=O)N(C(C)(C)C)C(=O)[C@@H]4[C@]3(C)C2=O)cc1 | 0% | -13 | ? | -5 | ? | -7%
CCOP(=O)(NC12CC3CC(CC(C3)C1)C2)NC12CC3CC(CC(C3)C1)C2 | . | 3 | ? | 6 | 9 | ?
